# Screening data from PubChem BioAssay.
# This is a sample that favours compounds with a hit; in the whole collection about 3% have one here.
# SKOV3 invasion: ovarian cancer metastasis inhibition, 3D TME model; SKOV3ip1-GFP adhesion/invasion on 3D omental model, fluorescence; Potency, µM (titrated, usually from 45.8 µM), actives largely listed as inhibitors; hit rate 0.1% among 46,000; further: nearly all actives have a fitted effect of over 65% in size
#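 Adhesion/invasion was scored as fixed GFP-labeled SKOV3ip1 cell counts (488/509 nm), normalized to DMSO and tomatine controls. Cancer cells in serum-free medium, with four compound doses (0.36-46 umol/L), sat 2 hr at RT then 16 hr at 37 C on a 48 hr fibroblast/mesothelial/ECM culture.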
# S16 viability: S16 Schwann cell cytotoxicity; hit rate 0.48% among 43,000; S16 Pmp22-F2sN Schwann cells viability, CellTiter-Glo, 24 h; AID 1508642; Potency, µM (highest dose often 57.5 µM), most hits filed as cytotoxic; further: nearly all actives have a fitted effect of over 65% in size
#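 Seed 500-1,000 S16 Pmp22-F2sN cells per well in phenol-red-free DMEM with 10% heat-inactivated FBS; pin-add 23 nL compound; incubate 24 h at 37C; add CellTiter-Glo, wait 15 min protected from light; read luminescence.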
# p53null 32C tox: kills p53 null cells at the permissive temperature; Potency, µM (highest dose often 46.1 µM), most hits filed as cytotoxic; H1299-neo p53 null cells, ATP luminescence, 24 h, 32C; hit rate 0.62% among 55,000; further: nearly all actives have a fitted effect of over 55% in size
#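 AC50 values derive from Hill modelling of qHTS concentration-response data (up to 46 uM) in H1299-neo cells. Cells were treated 24 h at 32C following overnight attachment at 37C; viability was read as cellular ATP.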
# p53null 39C tox: p53 null cell cytotoxicity, nonpermissive temperature. H1299 p53-null (neo) cells, 39C, ATPlite viability, 24 h. Potency, µM (top dose mostly 46.1 µM), actives largely listed as cytotoxic. hit rate 0.97% among 55,000; further: nearly all actives have a fitted effect of over 50% in size
#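 ATP-luminescence viability readout (ATPlite, 20 min RT) after 24 hr compound treatment at 39C of H1299-neo or H1299-p53A138V cells; titration up to 46 uM; normalized to DMSO and 100 uM tamoxifen; Hill-fit AC50.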
# mTORC1 inh: reduces mTORC1 signaling in Tsc2 and p53 null MEF cells. hit rate 0.78% among 44,000. Tsc2-/- p53-/- MEF, phospho-rpS6 immunofluorescence/PI, 24 h. Potency, µM (doses to about 38.3 µM), hits mostly inhibitors; further: nearly all actives have a fitted effect of over 50% in size
#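 Read-out: phospho-S6 Alexa-488 intensity over PI intensity per well, scored as % active cells using thresholds from rapamycin (7.5 nM) and DMSO controls. Tsc2-/-, p53-/- MEFs exposed to compound for 24 h; PI cell count recorded as viability.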
# PMP22 txn: modulators of PMP22 gene transcription in S16 Schwann cells | S16 Pmp22-F2sN Schwann cells (luciferase reporters placed in the Pmp22 gene), FLuc/NLuc coincidence luminescence, 24 h | Potency, µM (doses to about 57.5 µM), hits mostly inhibitors | hit rate 2% among 43,000 | AID 1508649; active means clear falling dose curves in both reporters; inconclusive means both reporters move, but less clearly or upward; inactive means either reporter flat; the % is the NLuc reporter signal
#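 S16 Schwann cells carrying FLuc/NLuc coincidence reporter in the Pmp22 3' UTR treated with compound 24 h at 37C; FLuc then NLuc luminescence read sequentially by dual-luciferase reagents.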
# A number is an active result; . = inactive; ? = inconclusive; / = no result given; [ ] = remark or other dose. Unless noted, the call rests on the fitted dose curve; in most records, active means well fitted curve in the direction sought with a large enough effect; inconclusive means small, poorly fitted or top-dose-only effect, or another doubt; inactive means no such curve, though single readings can be large; an effect the other way counts as inactive or inconclusive.
SMILES,SKOV3 invasion,S16 viability,p53null 32C tox,p53null 39C tox,mTORC1 inh,PMP22 txn
O=C1C(Cl)=C(NCCN2CCOCC2)C(=O)c2ncccc21,5.9µM,/,/,/,/,/
COc1ccc2c(c1)Cc1sc(NC(=O)c3cccc(C)c3)nc1-2,.,.,.,.,.,.
CC(=O)NC(CS)C(=O)O (stereo not given),.,/,/,/,/,/
CC(C)Oc1ccc(CNC(=O)C2CCN(c3nc4ccccc4nc3C(F)(F)F)CC2)cc1,.,7.94µM,.,.,.,?
O=C(N/N=C/c1cccs1)c1ccc2c(c1)OCO2,/,/,2.8µM,.[1.84 µM],/,/
O=C(CSc1nnc(-c2ccccc2F)o1)Nc1ccccc1Cl,.,.,.,7.9µM,.,.
Cc1nn(C(C)C(=O)NC2CCC(C)CC2)c(=O)c2c1sc1ccccc12 (stereo not given),.,.,?,20µM,2.1µM,?
CC(C)C[C@H](NC(=O)c1cc2ccccc2s1)C(=O)N1CCN(C(=O)[C@H](CO)NS(=O)(=O)c2ccc(Cl)cc2Cl)CC1,.,/,/,/,/,/
Cc1ccc(Nc2c(-c3c[nH]c4ccccc34)nc3ccccn23)cc1,.,.,.,14.1µM,?,?
CCCCN(C)CCCNC(=O)Cn1ncc2c3ccccc3n(Cc3cc(C)ccc3C)c2c1=O,?,?,.,10µM,.,?
Cc1ccc(-c2nc3ccccc3[nH]2)cc1NC(=O)COc1ccccc1[N+](=O)[O-],?,.,?,?,2.3µM,?
CC(C)CN(c1ccccc1)S(=O)(=O)c1nnc(NC(=O)c2ccco2)s1,.,.,?,2µM,.,.
CC(C)Cc1ccc(S(=O)(=O)N2CCC(c3ccncc3)CC2)cc1,?,?,?,?,18µM,?
CCS(=O)(=O)c1ncc(Cl)c(C(=O)Nc2ccc(S(=O)(=O)N(C)c3ccccc3)cc2)n1,.,4.47µM,.,?,0.414µM,1µM
Clc1ccc(C2(c3ccc(-c4cn[nH]c4)cc3)CCNCC2)cc1,.,/,/,/,/,/
CN(C)CCOc1ccc(-c2nc(-c3ccc4c(c3)CCC4=NO)c(-c3ccncc3)[nH]2)cc1,.,/,/,/,/,/
Cc1csc2nc(COC(=O)c3cccc(NC(=O)COc4ccccc4Cl)c3)cc(=O)n12,.,.,?,6.31µM,.,.
C=C1C(=O)[C@@]23C(CC[C@@H]1[C@H]2O)[C@@]12CO[C@]3(O)[C@@H](O)[C@@H]1C(C)(C)CC[C@@H]2O (stereo not given in full),18.7µM,/,/,/,/,/
OCCN1C[C@H](O)[C@@H](O)[C@H](O)[C@@H]1CO,.,/,/,/,/,/
O=C(NCc1ccco1)c1ccc(Cn2c(SCc3ccc(F)cc3)nc3cccnc32)cc1,.,.,?,12.6µM,.,.
Cc1ccc(-n2ncc3c(NC(C)c4ccccc4)ncnc32)cc1 (stereo not given),.,.,?,.,.,.
O=C(NCCc1csc(-c2ccc(F)cc2)n1)c1cccc(F)c1,.,.,.,.,.,?
COc1ccc(OCC(O)Cn2c(=N)n(CCN3CCCCC3)c3ccccc32)cc1 (stereo not given),?,?,.,?,/,?
COc1ccc2cccc(CCNC(C)=O)c2c1,.,/,/,/,/,/
Cc1oc(-c2cccc(Cl)c2)nc1CN1CCC(C(=O)NCCCN2CCN(c3ccc(F)cc3)CC2)CC1,.,10µM,.,.,.,9.6µM
SMILES,SKOV3 invasion,S16 viability,p53null 32C tox,p53null 39C tox,mTORC1 inh,PMP22 txn
CCOc1cc(C(=O)Nc2ccc(Cl)c(-c3nc4ccccc4[nH]3)c2)cc(OCC)c1OCC,.,/,/,/,/,/
N#Cc1ccc(OC(=O)c2cc(-c3ccc4c(c3)OCCO4)on2)cc1,.,.,?,?,.,.
CC1COC2(CCN(c3nc(=O)c4cc(C(F)(F)F)cc([N+](=O)[O-])c4s3)CC2)O1 (stereo not given),.,/,/,/,/,/
Clc1cc(Cl)cc(CNc2ncncc2-c2ccc3c(c2)OCO3)c1,.,/,/,/,/,/
CCCN(C(=O)Cn1nc(Cc2cccnc2)c2ccccc2c1=O)c1ccc(C(C)C)cc1,.,.,?,?,.,?
Cn1cc(C(=O)N/N=C/c2cccs2)c2ccccc21,/,/,.,.,/,/
Cc1ccc(N(C)C(CNS(=O)(=O)c2ccccc2)c2ccccc2)cc1 (stereo not given),.,.,.,14.1µM,.,?
